Experimental findings from ChEMBL document CHEMBL3433997, “St. Jude Leishmania screening dataset” (2016) are described below.

Common to all, as to assay type: functional
Assay [1] addresses Solute carrier family 2, facilitated glucose transporter member 1 (Homo sapiens) (UniProt P11166). Put plainly: ST_JUDE_LEISH: Cytotoxicity at 2uM final concentration against transgenic Leishmania Mexicana promastigotes LmGLUT1 that are glucose transport deficient and complemented with the human glucose transporter GLUT1. Activity is measured by DNA content using SYBR green in vitro.

Assay [2] has as its target Hexose transporter 1 (Plasmodium falciparum) (UniProt O97467). Put plainly: ST_JUDE_LEISH: Cytotoxicity at 2uM final concentration against transgenic Leishmania Mexicana promastigotes LmPfHT that are glucose transport deficient and complemented with the Plasmodium falciparum hexose transporter. Activity is measured by DNA content using SYBR green in vitro.
In assay [3] the target is Glucose transporter (Leishmania mexicana) (UniProt O61059). Briefly: ST_JUDE_LEISH: Cytotoxicity at 2uM final concentration against transgenic Leishmania Mexicana promastigotes LmGT2 that are glucose transport deficient and complemented with the L. Mexicana glucose transporter 2. Activity is measured by DNA content using SYBR green in vitro.

Sequence of Solute carrier family 2, facilitated glucose transporter member 1 (Homo sapiens) (P11166 whole entry): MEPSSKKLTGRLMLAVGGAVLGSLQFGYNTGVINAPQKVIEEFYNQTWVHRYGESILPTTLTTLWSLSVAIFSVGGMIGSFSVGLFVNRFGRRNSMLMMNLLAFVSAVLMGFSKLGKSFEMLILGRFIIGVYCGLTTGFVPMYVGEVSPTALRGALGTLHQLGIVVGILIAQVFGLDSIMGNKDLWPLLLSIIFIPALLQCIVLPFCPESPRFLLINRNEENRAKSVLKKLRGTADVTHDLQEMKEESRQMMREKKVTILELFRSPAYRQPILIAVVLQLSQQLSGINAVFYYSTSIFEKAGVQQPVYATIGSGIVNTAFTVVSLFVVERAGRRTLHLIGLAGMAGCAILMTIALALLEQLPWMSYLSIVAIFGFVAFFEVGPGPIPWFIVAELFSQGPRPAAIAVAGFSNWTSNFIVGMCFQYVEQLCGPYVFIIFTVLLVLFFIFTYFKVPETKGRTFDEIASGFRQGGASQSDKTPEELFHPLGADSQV

For orientation: inhibition means the relative decrease from the control value, in per cent. On to `COc1ccc(CNCc2cccc(-c3ccc(-c4nc5ccccc5[nH]4)s3)c2)cc1`, for which the figures for the inhibition in assay [1], in assay [2] and in assay [3] were 5.19%, 3.24% and 2.44%, respectively.
The like results for `CCC1N=C(N)N=C(N)N1OCCCOc1c(Cl)cc(Cl)cc1Cl` (stereo not drawn) were, in that order, 3.53%, 2.05% and 3.44%.
The like results for `CC(C)CCNC(=N)c1ccc(OCCCCCOc2ccc(C(=N)NCCC(C)C)cc2)cc1` were, in that order, 12.4%, 12.5% and 8.15%.
Turning to `Clc1ccccc1OCc1ccccn1`, the values for the inhibition in assay [1], in assay [2] and in assay [3] were 3.19%, 2.07% and 2.66%, respectively.
The like results for `COC(=O)c1ccc2c(c1)nc(Nc1cccc(F)c1)n2CC(O)c1ccccn1` (stereo not drawn) were, in that order, 4.12%, 3.8% and 2.91%.
With `COc1ccc(CON2C(=N)N=C(N)NC2(C)C)cc1OC`, the inhibition in assay [1] is -1.03%; in assay [2], -1.38%; in assay [3], -0.13%.
The like results for `CC(C)CCN(Cc1cncn1Cc1ccccc1F)C(=O)c1cncc(-c2ccccc2)c1` were, in that order, 2.26%, 5.35% and 3.59%.
The like results for `Oc1c(C(Nc2ccccn2)c2ccco2)cc(Cl)c2cccnc12` (stereo not drawn) were, in that order, 0.55%, 1.24% and -1.1%.
The like results for `Cc1nc2ccccn2c1C1(O)C(=O)Nc2c(Cl)cc(Cl)cc21` (stereo not drawn) were, in that order, 5.72%, 4.95% and 2.71%.
For the compound `O=C(Nc1ccccc1-c1nc2ccccc2s1)C(Cl)(Cl)Cl`, the values for the inhibition in assay [1], in assay [2] and in assay [3] were 0.49%, 1.24% and 0.54%, respectively.
The like results for `Cc1cccc(Nc2nccc(NCC(O)c3cccc(C(F)(F)F)c3)n2)c1` (stereo not drawn) were, in that order, 7.67%, 7.59% and 2.59%.
With `O=C(CC1SC(N2N=C(c3cccs3)CC2c2ccccc2)=NC1=O)Nc1ccc(Cl)cc1` (stereo not drawn), the results for the inhibition in assay [1], in assay [2] and in assay [3] were 1.98%, 2.91% and -0.33%, respectively.
Regarding `Cn1cc(C2CCN(CCCCNC(=O)c3sc(-c4ccc(C(F)(F)F)cc4)nc3CO)CC2)c2ccccc21`, the inhibition in assay [1] is -3.34%; in assay [2] it was -1.85%; in assay [3], -0.2%.
On to `Cc1cc(Oc2ccc(-n3ccnc3)cc2)nc(N2CCN(CCCN3CCCC3)CC2)n1`, for which the inhibition in assay [1] is 4%; in assay [2], 5.53%; in assay [3] it was 2.69%.
The like results for `Fc1ccc2[nH]c(-c3ccc(-c4ccc(CNCc5cnn(-c6ccccc6)n5)cc4)cc3)nc2c1` were, in that order, 1.68%, -1.57% and -1.56%.
The like results for `COc1ccc2[nH]ccc(=NN=Cc3ccccc3F)c2c1` were, in that order, 7.58%, 7.67% and 7.56%.
`COc1ccc(Nc2ncc3c(-c4cccc(NC(=O)Cc5cccc(F)c5)c4)c[nH]c3n2)cc1OC`: the inhibition in assay [1] was 5.69%; in assay [2] it was 3.23%; in assay [3], 4.39%.
The like results for `CN(C)c1ccc(C(c2ccc(N(C)C)cc2)c2cc([N+](=O)[O-])ccc2Cl)cc1` were, in that order, 0.57%, 0.82% and -3.09%.
The like results for `Oc1ccc(CCNc2nc(NCCCOc3cccc(-c4ccccc4)c3)nc(N3CCNCC3)n2)cc1` were, in that order, 2.65%, 2.83% and 2.5%.
The like results for `O=C1Nc2ccccc2/C1=N/NC(=S)N1CCOCC1` were, in that order, -0.69%, -0.87% and 0.09%.
Take `Cc1ccc(S(=O)(=O)c2nc(S(=O)(=O)c3ccccc3)sc2NCC2CCCO2)cc1` (stereo not drawn): the inhibition in assay [1] stood at 11.8%; in assay [2], 11.1%; in assay [3] it was 9.48%.
For `COc1ccc2ncc(F)c([C@H](O)CN3CCC(NCc4ccc5c(c4)NC(=O)CO5)CC3)c2c1`, the inhibition in assay [1] came to 1.17%; in assay [2], 0.49%; in assay [3], 1.56%.
On to `O=C(N[C@@H](CC1CCCCC1)C(=O)NCc1cccc2ccccc12)c1ccc(O)c(-c2ccc(Cl)c(Cl)c2)c1`, for which the inhibition is 2.54% in assay [1], 2.25% in assay [2] and 2.22% in assay [3].
The like results for `Cc1cccc2nc(-c3cccc(-c4cccc(C(=O)NCCN5CCCC5)c4)c3)[nH]c12` were, in that order, 1.04%, 1.28% and -0.38%.
Regarding `Cc1cccc2nc(-c3ccc(-c4ccc(NC(=O)NCc5cccc(F)c5)cc4)cc3)[nH]c12`, the results for the inhibition in assay [1], in assay [2] and in assay [3] were 11.4%, 12.2% and 10.3%, respectively.
Consider `c1ccc(CNc2nc(NCCc3c[nH]cn3)nc(N3CCCC4CCCCC43)n2)cc1` (stereo not drawn), for which the inhibition in assay [1] was -1.84%; in assay [2] it was -0.22%; in assay [3] it was -1.46%.
The like results for `Cc1cc(-c2cc(Cl)ccc2Cl)no1` were, in that order, -2.71%, 0.03% and -0.72%.
The like results for `CCOc1ccc(-c2nonc2NC(=O)c2cccs2)cc1OCC` were, in that order, -0.24%, 1.17% and -0.56%.
The like results for `COc1ccc(Nc2ncc3c(-c4cccc(NC(=O)Cc5cccc(O)c5)c4)c[nH]c3n2)cc1OC` were, in that order, -1.87%, 1.51% and 3.39%.
In the case of `COc1ccc(S(=O)(=O)NC2CCN(CCNC(=O)Nc3cc(C)nc4ccccc34)C2)cc1` (stereo not drawn), the inhibition in assay [1] was -0.6%; in assay [2] it was -0.21%; in assay [3] it was -0.75%.
The like results for `O=C(Nc1cccc(CN2CCCN(Cc3ccc(O)cc3)CC2)c1)c1cc2ccccc2o1` were, in that order, -0.45%, 2.02% and 1.62%.
The like results for `N#Cc1ccc(-c2ccc(C(=O)NCCCCN3CCC(c4nc5ccccc5[nH]4)CC3)cc2)cc1` were, in that order, 2.16%, 2.21% and 2.69%.
The like results for `Nc1nc2c(ncn2OC[C@H]2COP(=O)(O)CO2)c(=O)[nH]1` were, in that order, -2.05%, 0.55% and -1.54%.
Regarding `COCCNC(=O)c1ccc(OC2CCN(CC(C)=Cc3ccccc3)CC2)c(Cl)c1`, the inhibition stood at 2.65% in assay [1], 3.32% in assay [2] and 1.03% in assay [3].
With `Cc1sc2ccc(Cl)cc2c1S(=O)(=O)Nc1ccc2nccc(N3CC(C)NC(C)C3)c2c1` (stereo not drawn), the inhibition in assay [1] was determined as 3.66%; in assay [2] it was 4.16%; in assay [3], 6.32%.
The like results for `c1cc(-c2ccc(CNCc3ccsc3)cc2)cc(-c2nc3ccccc3[nH]2)c1` were, in that order, 1.08%, 3.56% and -2.01%.
